Vaccinia mCherry – vaccinia inhibition (mCherry reporter); Vaccinia virus mCherry reporter infection, fluorescence; Potency, µM (top dose mostly 36.5 µM), without a hit: top-dose activity change, negative = inhibition, usual class: inhibitors; actives 0.63% (n = 310,000); AID 720579; calls by dose curve; tested in A549 cells; also: potency is read from the fitted curve at half-maximal effect; nearly all actives have a fitted effect of over 35% in size
HCMV antiviral – inhibitors of human cytomegalovirus. HFF cells, HCMV-luciferase reporter, 72 h; hits give low values. activity change, negative = inhibition, % at 57.5 µM. actives 4.5% (n = 410,000). AID 1259415; in the data active = activity change below about -60%; inconclusive = no clear call, values can overlap the other calls; inactive = above about -39%
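Human foreskin fibroblasts infected with luciferase-reporter HCMV at MOI 1 PFU/cell, compounds at two doses. Luciferase measured 72 h post infection; normalized to buffer-only basal and Salinomycin (10uM) controls.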
Lassa entry inh – inhibitors of Lassa virus binding or cell entry; Lassa virus pseudotype entry inhibition, cell reporter; Potency, µM (top dose mostly 37.9 µM), inactives show at the top dose activity change, negative = inhibition, actives largely listed as inhibitors; actives 1.2% (n = 300,000); calls by dose curve; tested in HEK293 cells; also: potency is read from the fitted curve at half-maximal effect; nearly all actives have a fitted effect of over 50% in size
MARV entry inh – Marburg virus entry inhibition. Potency, µM (series often up to 37.8 µM), inactives show at the top dose activity change, negative = inhibition, most hits filed as inhibitors. actives 1.8% (n = 300,000). AID 540276. Marburg virus pseudotyped entry inhibition, cell reporter; calls by dose curve; tested in HEK293 cells; also: potency is read from the fitted curve at half-maximal effect
VACV Venus inh – vaccinia inhibition (Venus reporter). Vaccinia virus Venus reporter expression, fluorescence. Potency, µM (series often up to 36.5 µM), without a hit: at the top dose activity change, negative = inhibition, hits mostly inhibitors. actives 0.46% (n = 330,000). AID 720580; calls by dose curve; tested in A549 cells; also: potency is read from the fitted curve at half-maximal effect; nearly all actives have a fitted effect of over 30% in size
HCV inh – inhibitors of hepatitis C virus infection. AID 651820. Potency, µM (doses to about 41.8 µM), for the others: at the top dose activity change, negative = inhibition, usual class: inhibitors. Huh7.5.1 HCVcc-Cre infection, luciferase reporter, 44 h. actives 3.4% (n = 340,000); active = well fitted inhibition curve with a large enough effect; inconclusive = small, poorly fitted or top-dose-only effect, or another doubt; inactive = no such curve, though single readings can be large or run the other way; also: potency is read from the fitted curve at half-maximal effect
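Infectious HCV cell culture screen: compound-treated cells (1,000/well, pre-plated 4 h) are infected with HCVcc-Cre at roughly 0.5 moi and grown 44 h. Infection is quantified by luciferase signal after 15 min substrate incubation at room temperature.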
Active calls of the source: *; i = inactive; ? = inconclusive; / = no result given; ! = not confirmed by another sample; [ ] = dose if it differs, or a comment. Hits are enriched below; roughly 7.8% of the tested compounds scored in any of these assays. % is scaled to controls: 0 for no effect and ±100 for the full control effect.

SMILES	Vaccinia mCherry	HCMV antiviral	Lassa entry inh	MARV entry inh	VACV Venus inh	HCV inh
Cc1cccc(N2CCN(C(=O)C3CCN(C(=O)c4cc5sccc5n4C)CC3)CC2C)c1 (centres undefined)	-2%[7.34 µM]	-84*	/	?	-4%[7.34 µM]	/
CC12CCC(=O)N1C(C(=O)Nc1ccccc1N1CCOCC1)CS2 (centres undefined)	-14%	2	-6%	?	-3%	-5%
Oc1[nH]c2ccccc2c1C1=NCCCC1	/	-21	8%	7%	-25%	35µM*
O=c1[nH]c2ccccc2n1C1CCN(C(c2cccs2)c2nnnn2-c2ccc3c(c2)OCCO3)CC1 (centres undefined)	?	-80*	/	/	?	/
COc1ccc(CSc2ccc(-c3nc4ccccn4c3NCc3ccccc3)cc2OC)cc1	-26%	-65*	/	/	-19%	?
CCOC(=O)[C@]12CCCC=C1N(Cc1ccc(Cl)cc1Cl)C(=O)[C@H](CC(=O)NCc1ccc(OC)c(OC)c1)C2	?	-71*	/	/	?	/
COc1ccc(COC(=O)NN=C2C[C@@H](O)[C@@H](O)[C@@H]3[C@H]4C(=O)N(c5cccc(Oc6ccccc6)c5)C(=O)[C@@H]4CC[C@H]23)cc1	/	/	?	9%[14.2 µM]	/	/
Cc1cccc(S(=O)(=O)c2c(N)n(/N=C/c3ccco3)c3nc4ccccc4nc23)c1	/	-28	-22%	?	/	2.5µM*
Cc1c(C(=O)OC2CCCCC2)[nH]c2c1C(=O)CC(c1ccc(C(C)(C)C)cc1)C2 (centres undefined)	1%	-12	-4%[46.1 µM]	-16%[46.1 µM]	-4%	/
CCOc1ccccc1C(=O)Nc1nnc(C(C)C)s1	-8%	62	/	/	-29%	13µM*
C=CCSc1nc(N)c(C(=O)Nc2ccccc2)cc1C#N	/	9	1%	?	/	3.5µM*
COc1ccc(Cl)c(S(=O)(=O)N2CCCC2)c1	-8%	33	9%	-8%	0%	-5%
CCCCCCSc1cc(-c2nc3cc(C)ccn3c2NC2CCCCC2)ccc1OC	-24%	47	/	/	-29%	-19%
CN(C)Cc1nc2ccccc2c(=O)n1Cc1nc(-c2cc3ccccc3o2)cs1	-2%	7	-2%	11µM*	-21%	?
CCOc1ccc(CNC(=O)Cn2c(=O)c3cccn3c3ccc(F)cc32)cc1OC	-8%	38	7%[46.1 µM]	/	-4%	/
CCCCCCCc1cc2ccc(F)cc2c2c(C(=O)OC)c(C(=O)OC)c(C(=O)OC)n12	/	/	/	-19%[14.2 µM]	/	/
COc1cc(Nc2ccccn2)cc(C(=O)Nc2cccc(C(F)(F)F)c2)c1	?	-69*!	/	/	?	?
O=C(O)Cc1nn(Cc2ccc(Cl)cc2)c(=O)c2ccccc12	-4%	-69*	-10%	?	4%	12%
CCOc1ccc(NC(=O)CSc2nnc(-c3ccncc3)n2-c2ccccc2)cc1	-10%	-7	7%[46.1 µM]	/	3%	/
CN=c1scc(C)n1/N=C/c1ccc2c(c1)OCO2	/	18	3.5µM*	?	-21%	?
COC[C@@H](O)[C@H]1OCc2cccc(OC)c2[C@H]1C=Cc1ccccc1	/	/	/	8%[14.2 µM]	/	/
Cc1ccccc1NC(=O)c1sc2nc(-c3cc4ccccc4oc3=O)[nH]c(=O)c2c1C	-9%	5	18%[46.1 µM]	/	-1%	/
CCOc1ccccc1N(C)C(=O)c1cc2c(=O)n(CC)c3ccccc3c2s1	/	-1	/	/	/	2µM*
O=C(NCC1Cc2cccc(-c3cnccn3)c2O1)c1ccc2c(c1)OCCO2 (centres undefined)	-14%	/	/	/	-8%	/
CC(=O)c1ccc(N2CCN(C(=O)Nc3ccc(C(C)C)cc3)CC2)cc1	?	-82*	?	3.2µM*	-28%	3.2µM*
SMILES	Vaccinia mCherry	HCMV antiviral	Lassa entry inh	MARV entry inh	VACV Venus inh	HCV inh
CCn1c(=O)c(C(=O)Nc2ccc(C)cc2C)c(O)c2ccccc21	i	/	9%	2%	-8%	10µM*
O=c1c2cc3c(cc2nc2sc(Nc4cccc([N+](=O)[O-])c4)nn12)OCO3	i	0	7%[46.1 µM]	/	-8%	/
Oc1ccccc1C=NNC(=S)Nc1ccc(F)cc1	5.6µM*	-83*	?	?	?	?
CCCCN1C[C@H](CO)Oc2cccc(F)c2S1(=O)=O	i	9	?	/	-8%	0.56µM*
COc1cc(CN2CCC(C(=O)NC(c3ccc(F)cc3)c3ncccc3C)CC2)cc(OC)c1 (centres undefined)	-25%	4	/	/	-8%	/
CC1=NNC(=O)/C1=C\c1cn(-c2ccccc2)nc1-c1cccs1	/	-100*	?	-41%	/	?
CC1=C(C(=O)Nc2ccccc2)C(c2ccncc2)n2nnnc2N1 (centres undefined)	/	-20	-2%	?	/	8%
COc1ccc(CNc2nc3c(-c4ccc(C)cc4)nnn3c3ccccc23)cc1	-1%	82	20%[46.1 µM]	?	-1%	/
O=C(NC1CCCCC1)c1ccc(CSc2nc3ccncc3n2Cc2ccccc2F)cc1	-16%	-19	/	?	-16%	/
Nc1cccc2c1Cc1cc([N+](=O)[O-])ccc1-2	-8%	-101*	25%	4%	10%	-16%
COc1cccc(-c2cc3c(Nc4cccc(NC(C)=O)c4)nccc3n2C)c1	/	-19	/	/	/	/
COc1cc(NC(=O)c2nccn2C)cc(C(=O)Nc2cccc(C(F)(F)F)c2)c1	?	26	/	/	?	2.5µM*
C=C(Cl)COc1ccc2c(CCC)cc(=O)oc2c1	/	-30	3%	12%[46.1 µM]	-14%	10µM*
CCc1cccc(N2C(=O)CS(=O)(=O)C23C(=O)N(Cc2ccccc2)c2ccc(C)cc23)c1 (centres undefined)	-2%	-16	?	/	-1%	/
COC(=O)c1ccc(NC(=S)NCCc2ccccc2C)cc1	-10%	-34	-8%	9%	-12%	-15%
CN(C)C(=O)c1ccc(-n2nc(C(F)(F)F)c3c2CCCC3)cc1	/	-1	-8%	?	-26%	10µM*
COc1cc(CNc2ccc(C(=O)O)cc2)cc(Br)c1OCC(=O)NC(C)(C)C	-12%	-13	11%	2%	-11%	12%
CCOc1cccc2sc(N(CCCN(C)C)C(=O)c3ccc(S(=O)(=O)N4CCc5ccccc5C4)cc3)nc12	/	-68*	/	/	/	-21%
COc1ccc(CCC(=O)Nc2ccc(Cl)c(S(=O)(=O)N3CCCC3)c2)cc1	i	-103*	/	/	-21%	5.6µM*
CCCCCCCCCC[n+]1ccc(/C=C/c2c[nH]c3ccccc23)c2ccccc21	i	/	/	/	i	/
CC(C)c1ccc(C(=O)Nc2ccc(N3CCOCC3)cc2)cc1	?	-66*	-24%	?	?	?
CCN(c1ccc(C)cc1)S(=O)(=O)c1nnc(NC(=O)C2CCCCC2)s1	-12%	-25	2%[46.1 µM]	/	-2%	/
N#CC(=C(O)COC(=O)CCC1CCCCC1)c1nc2ccccc2[nH]1	-6%	-13	-11%	-6%	-1%	3%
